Measurements: PMC11006913

Key:
Assay in all cases: PBM; 200 nM protein, PBS
Conditions in all cases: dsDNA, one strand shown
PROP1 [1] = molecular target: PROP1 (Homo sapiens, UniProt O75360 56-141)
PROP1 [2] = molecular target: PROP1 (Homo sapiens, UniProt O75360 56-141, R99H)
PROP1 [3] = molecular target: PROP1 (Homo sapiens, UniProt O75360 56-141, F88S)
VAX1 [4] = molecular target: VAX1 (Homo sapiens, UniProt Q5SQQ9 86-172)
VAX1 [5] = molecular target: VAX1 (Homo sapiens, UniProt Q5SQQ9 86-172, T142I)
VAX1 [6] = molecular target: VAX1 (Homo sapiens, UniProt Q5SQQ9 86-172, K157R)
NKX3-2 [7] = molecular target: NKX3-2 (Homo sapiens, UniProt P78367 192-278, P234S)
NKX3-2 [8] = molecular target: NKX3-2 (Homo sapiens, UniProt P78367 192-278)
Chain of NKX3-2 (Homo sapiens, UniProt P78367 192-278) (P78367 192-278): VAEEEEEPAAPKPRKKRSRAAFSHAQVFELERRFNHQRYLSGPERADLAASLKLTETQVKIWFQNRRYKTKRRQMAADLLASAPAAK

Chain of PROP1 (Homo sapiens, UniProt O75360 56-141) (O75360 56-141): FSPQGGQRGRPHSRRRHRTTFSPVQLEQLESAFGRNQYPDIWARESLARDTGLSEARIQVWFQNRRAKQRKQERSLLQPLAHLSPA
Chain of VAX1 (Homo sapiens, UniProt Q5SQQ9 86-172, K157R) (Q5SQQ9 86-172 K157R): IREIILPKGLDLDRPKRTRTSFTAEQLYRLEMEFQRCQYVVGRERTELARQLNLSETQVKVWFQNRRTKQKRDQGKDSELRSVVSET
Chain of PROP1 (Homo sapiens, UniProt O75360 56-141, F88S) (O75360 56-141 F88S): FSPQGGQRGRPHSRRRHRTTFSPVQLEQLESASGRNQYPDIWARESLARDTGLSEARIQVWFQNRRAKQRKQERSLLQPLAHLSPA
Chain of PROP1 (Homo sapiens, UniProt O75360 56-141, R99H) (O75360 56-141 R99H): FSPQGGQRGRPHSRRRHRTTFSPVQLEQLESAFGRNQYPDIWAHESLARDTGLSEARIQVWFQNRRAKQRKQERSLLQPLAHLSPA
Chain of VAX1 (Homo sapiens, UniProt Q5SQQ9 86-172, T142I) (Q5SQQ9 86-172 T142I): as the sequence (Q5SQQ9 86-172 K157R) above, with T57I, R72K counted along it
Chain of VAX1 (Homo sapiens, UniProt Q5SQQ9 86-172) (Q5SQQ9 86-172): as the sequence (Q5SQQ9 86-172 K157R) above, with R72K counted along it
Chain of NKX3-2 (Homo sapiens, UniProt P78367 192-278, P234S) (P78367 192-278 P234S): as the sequence (P78367 192-278) above, with P43S counted along it

GGCTGACC
binding signal (PROP1 [1]): 6.72 upbm affinity estimate (log intensity, higher = more binding, comparable within an allelic series) | binding signal (PROP1 [2]): 6.74 upbm affinity estimate (log intensity, higher = more binding, comparable within an allelic series) | binding signal (PROP1 [3]): 6.56 upbm affinity estimate (log intensity, higher = more binding, comparable within an allelic series)

ATTATGGG
binding signal (PROP1 [1]): 9.26 upbm affinity estimate (log intensity, higher = more binding, comparable within an allelic series) | binding signal (PROP1 [2]): 8.87 upbm affinity estimate (log intensity, higher = more binding, comparable within an allelic series) | binding signal (PROP1 [3]): 7.21 upbm affinity estimate (log intensity, higher = more binding, comparable within an allelic series)

AGACCGTC
binding signal (PROP1 [1]): 6.82 upbm affinity estimate (log intensity, higher = more binding, comparable within an allelic series) | binding signal (PROP1 [2]): 6.83 upbm affinity estimate (log intensity, higher = more binding, comparable within an allelic series) | binding signal (PROP1 [3]): 6.81 upbm affinity estimate (log intensity, higher = more binding, comparable within an allelic series)

GCTCGGAC
binding signal (PROP1 [1]): 6.55 upbm affinity estimate (log intensity, higher = more binding, comparable within an allelic series) | binding signal (PROP1 [2]): 6.66 upbm affinity estimate (log intensity, higher = more binding, comparable within an allelic series) | binding signal (PROP1 [3]): 6.68 upbm affinity estimate (log intensity, higher = more binding, comparable within an allelic series)

CTCAGCGC
binding signal (PROP1 [1]): 6.82 upbm affinity estimate (log intensity, higher = more binding, comparable within an allelic series) | binding signal (PROP1 [2]): 6.86 upbm affinity estimate (log intensity, higher = more binding, comparable within an allelic series) | binding signal (PROP1 [3]): 6.88 upbm affinity estimate (log intensity, higher = more binding, comparable within an allelic series)

CACGACGA
binding signal (PROP1 [1]): 6.69 upbm affinity estimate (log intensity, higher = more binding, comparable within an allelic series) | binding signal (PROP1 [2]): 6.8 upbm affinity estimate (log intensity, higher = more binding, comparable within an allelic series) | binding signal (PROP1 [3]): 6.95 upbm affinity estimate (log intensity, higher = more binding, comparable within an allelic series)

GCTAGACC
binding signal (PROP1 [1]): 6.61 upbm affinity estimate (log intensity, higher = more binding, comparable within an allelic series) | binding signal (PROP1 [2]): 6.75 upbm affinity estimate (log intensity, higher = more binding, comparable within an allelic series) | binding signal (PROP1 [3]): 6.62 upbm affinity estimate (log intensity, higher = more binding, comparable within an allelic series)

CCGCACCC
binding signal (PROP1 [1]): 6.68 upbm affinity estimate (log intensity, higher = more binding, comparable within an allelic series) | binding signal (PROP1 [2]): 6.9 upbm affinity estimate (log intensity, higher = more binding, comparable within an allelic series) | binding signal (PROP1 [3]): 6.69 upbm affinity estimate (log intensity, higher = more binding, comparable within an allelic series)

CGCGAACC
binding signal (PROP1 [1]): 6.6 upbm affinity estimate (log intensity, higher = more binding, comparable within an allelic series) | binding signal (PROP1 [2]): 6.67 upbm affinity estimate (log intensity, higher = more binding, comparable within an allelic series) | binding signal (PROP1 [3]): 6.71 upbm affinity estimate (log intensity, higher = more binding, comparable within an allelic series)

GATAGTTA
binding signal (PROP1 [1]): 8.6 upbm affinity estimate (log intensity, higher = more binding, comparable within an allelic series) | binding signal (PROP1 [2]): 8.09 upbm affinity estimate (log intensity, higher = more binding, comparable within an allelic series) | binding signal (PROP1 [3]): 7.39 upbm affinity estimate (log intensity, higher = more binding, comparable within an allelic series)

TACCCTAA
binding signal (PROP1 [1]): 8.09 upbm affinity estimate (log intensity, higher = more binding, comparable within an allelic series) | binding signal (PROP1 [3]): 7.04 upbm affinity estimate (log intensity, higher = more binding, comparable within an allelic series)

AGTAAATA
binding signal (PROP1 [1]): 8.94 upbm affinity estimate (log intensity, higher = more binding, comparable within an allelic series) | binding signal (PROP1 [2]): 8.48 upbm affinity estimate (log intensity, higher = more binding, comparable within an allelic series) | binding signal (PROP1 [3]): 7.6 upbm affinity estimate (log intensity, higher = more binding, comparable within an allelic series)

GGGTCGGA
binding signal (PROP1 [1]): 6.69 upbm affinity estimate (log intensity, higher = more binding, comparable within an allelic series) | binding signal (PROP1 [2]): 6.78 upbm affinity estimate (log intensity, higher = more binding, comparable within an allelic series) | binding signal (PROP1 [3]): 6.58 upbm affinity estimate (log intensity, higher = more binding, comparable within an allelic series)

AAATCATG
binding signal (PROP1 [1]): 8.42 upbm affinity estimate (log intensity, higher = more binding, comparable within an allelic series) | binding signal (PROP1 [3]): 7.26 upbm affinity estimate (log intensity, higher = more binding, comparable within an allelic series)

AAAAATTT
binding signal (PROP1 [1]): 8.27 upbm affinity estimate (log intensity, higher = more binding, comparable within an allelic series) | binding signal (PROP1 [2]): 7.95 upbm affinity estimate (log intensity, higher = more binding, comparable within an allelic series) | binding signal (PROP1 [3]): 7.46 upbm affinity estimate (log intensity, higher = more binding, comparable within an allelic series)

CTTGGGTC
binding signal (PROP1 [1]): 6.81 upbm affinity estimate (log intensity, higher = more binding, comparable within an allelic series) | binding signal (PROP1 [2]): 6.75 upbm affinity estimate (log intensity, higher = more binding, comparable within an allelic series) | binding signal (PROP1 [3]): 6.83 upbm affinity estimate (log intensity, higher = more binding, comparable within an allelic series)

TGATTACA
binding signal (PROP1 [1]): 9.42 upbm affinity estimate (log intensity, higher = more binding, comparable within an allelic series) | binding signal (PROP1 [2]): 8.57 upbm affinity estimate (log intensity, higher = more binding, comparable within an allelic series) | binding signal (PROP1 [3]): 7.5 upbm affinity estimate (log intensity, higher = more binding, comparable within an allelic series)

GCGGCCGA
binding signal (PROP1 [1]): 6.81 upbm affinity estimate (log intensity, higher = more binding, comparable within an allelic series) | binding signal (PROP1 [2]): 6.82 upbm affinity estimate (log intensity, higher = more binding, comparable within an allelic series) | binding signal (PROP1 [3]): 6.76 upbm affinity estimate (log intensity, higher = more binding, comparable within an allelic series)

AACTAAGC
binding signal (VAX1 [4]): 9.21 upbm affinity estimate (log intensity, higher = more binding, comparable within an allelic series)

AGCTCCCG
binding signal (PROP1 [1]): 6.72 upbm affinity estimate (log intensity, higher = more binding, comparable within an allelic series) | binding signal (PROP1 [2]): 6.63 upbm affinity estimate (log intensity, higher = more binding, comparable within an allelic series) | binding signal (PROP1 [3]): 6.46 upbm affinity estimate (log intensity, higher = more binding, comparable within an allelic series)

CCGTGAAG
binding signal (VAX1 [4]): 7.1 upbm affinity estimate (log intensity, higher = more binding, comparable within an allelic series) | binding signal (VAX1 [5]): 7.21 upbm affinity estimate (log intensity, higher = more binding, comparable within an allelic series) | binding signal (VAX1 [6]): 7.02 upbm affinity estimate (log intensity, higher = more binding, comparable within an allelic series)

CAAATCTA
binding signal (VAX1 [4]): 8.78 upbm affinity estimate (log intensity, higher = more binding, comparable within an allelic series) | binding signal (VAX1 [5]): 8.51 upbm affinity estimate (log intensity, higher = more binding, comparable within an allelic series)

ATGATGAA
binding signal (VAX1 [4]): 9.52 upbm affinity estimate (log intensity, higher = more binding, comparable within an allelic series) | binding signal (VAX1 [5]): 9.3 upbm affinity estimate (log intensity, higher = more binding, comparable within an allelic series) | binding signal (VAX1 [6]): 9.22 upbm affinity estimate (log intensity, higher = more binding, comparable within an allelic series)

CGAAGCAG
binding signal (VAX1 [4]): 6.89 upbm affinity estimate (log intensity, higher = more binding, comparable within an allelic series) | binding signal (VAX1 [5]): 7.23 upbm affinity estimate (log intensity, higher = more binding, comparable within an allelic series) | binding signal (VAX1 [6]): 7.1 upbm affinity estimate (log intensity, higher = more binding, comparable within an allelic series)

CGTTGGGC
binding signal (VAX1 [4]): 7.21 upbm affinity estimate (log intensity, higher = more binding, comparable within an allelic series) | binding signal (VAX1 [5]): 7.31 upbm affinity estimate (log intensity, higher = more binding, comparable within an allelic series) | binding signal (VAX1 [6]): 7.23 upbm affinity estimate (log intensity, higher = more binding, comparable within an allelic series)

AAGTAGCT
binding signal (VAX1 [4]): 9.67 upbm affinity estimate (log intensity, higher = more binding, comparable within an allelic series) | binding signal (VAX1 [5]): 9.41 upbm affinity estimate (log intensity, higher = more binding, comparable within an allelic series) | binding signal (NKX3-2 [7]): 11.8 upbm affinity estimate (log intensity, higher = more binding, comparable within an allelic series) | binding signal (VAX1 [6]): 9.35 upbm affinity estimate (log intensity, higher = more binding, comparable within an allelic series) | binding signal (NKX3-2 [8]): 11.9 upbm affinity estimate (log intensity, higher = more binding, comparable within an allelic series)

TTATGGAA
binding signal (VAX1 [4]): 9.61 upbm affinity estimate (log intensity, higher = more binding, comparable within an allelic series) | binding signal (VAX1 [5]): 9.32 upbm affinity estimate (log intensity, higher = more binding, comparable within an allelic series) | binding signal (VAX1 [6]): 9.34 upbm affinity estimate (log intensity, higher = more binding, comparable within an allelic series)

AGCCCGTG
binding signal (VAX1 [4]): 7.01 upbm affinity estimate (log intensity, higher = more binding, comparable within an allelic series) | binding signal (VAX1 [5]): 7.09 upbm affinity estimate (log intensity, higher = more binding, comparable within an allelic series) | binding signal (VAX1 [6]): 7.28 upbm affinity estimate (log intensity, higher = more binding, comparable within an allelic series)
